# The supplement of paper PMC8728848
# Shown is part of a subset that was picked to be rich in the strongest signals.
# B1: Morniga (Morus nigra) (protein)
# chain: MAGTSTNTQTTGTSQTVEVGLWGGPGGNAWDDGSYTGIREINLSHGDAIGAFSVIYDLNGQPFTGPTHPGNEPSFKTVKITLDFPNEFLVSVSGYTGVLPRLATGKDVIRSLTFKTNKKTYGPYGKEEGTPFSLPIENGLIVGFKGRSGFVVDAIGVHLS
# Columns and labels:
# Experiment in all cases: glycan array binding signal (z-score within array); higher = stronger binding
# Settings in all cases: glycan notation: IUPAC condensed, linker removed
# [1] = target: Fuc(a1-2)Gal(b1-3)GalNAc(b1-4)[Neu5Ac(a2-3)]Gal(b1-4)Glc
# Method in brief: (§1)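 The binding signal is a Z-score computed within each array and averaged over linkers. Arrays of the same protein sequence at different concentrations or buffers were also averaged together. Data originate from 3228 arrays in the Consortium for Functional Glycomics database, kept only where the protein sequence was available.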
# [2] = target: Fuc(a1-2)Gal(b1-3)GlcNAc6S
# Method in brief: as §1
# [3] = target: Fuc(a1-2)Gal(b1-3)[Fuc(a1-4)]GlcNAc(b1-2)Man(a1-3)[Fuc(a1-2)Gal(b1-3)[Fuc(a1-4)]GlcNAc(b1-2)Man(a1-6)]Man(b1-4)GlcNAc(b1-4)GlcNAc
# Method in brief: as §1
# [4] = target: Fuc(a1-2)[Gal(a1-3)]Gal(b1-3)GlcNAc
# Method in brief: as §1
# [5] = target: Fuc(a1-2)[Gal(a1-3)]Gal(b1-4)[Fuc(a1-3)]GlcNAc(b1-3)GalNAc
# Method in brief: as §1
# [6] = target: Fuc(a1-2)[GalNAc(a1-4)]Gal(b1-4)GlcNAc
# Method in brief: as §1
# [7] = target: Fuc(a1-3)[Gal(b1-4)]GlcNAc(b1-2)Man(a1-3)[Fuc(a1-3)[Gal(b1-4)]GlcNAc(b1-2)Man(a1-6)]Man(b1-4)GlcNAc(b1-4)[Fuc(a1-6)]GlcNAc
# Method in brief: as §1
# [8] = target: Fuc(a1-3)[Gal3S(b1-4)]GlcNAc6S
# Method in brief: as §1
# [9] = target: Gal(a1-3)Gal(b1-4)[Fuc(a1-3)]GlcNAc(b1-2)Man(a1-3)[Gal(a1-3)Gal(b1-4)[Fuc(a1-3)]GlcNAc(b1-2)Man(a1-6)]Man(b1-4)GlcNAc(b1-4)GlcNAc
# Method in brief: as §1
# [10] = target: Gal(a1-4)Gal(b1-4)GlcNAc(b1-3)Gal(b1-4)Glc
# Method in brief: as §1
# [11] = target: Gal(b1-3)Gal(b1-4)GlcNAc(b1-2)Man(a1-3)[Gal(b1-3)Gal(b1-4)GlcNAc(b1-2)Man(a1-6)]Man(b1-4)GlcNAc(b1-4)GlcNAc
# Method in brief: as §1
# [12] = target: Gal(b1-4)GlcNAc(b1-2)Man(a1-3)Man(b1-4)GlcNAc(b1-4)GlcNAc
# Method in brief: as §1
# [13] = target: Gal(b1-4)GlcNAc(b1-2)Man(a1-3)[Gal(b1-4)GlcNAc(b1-2)][GlcNAc(b1-4)]Man(b1-4)GlcNAc(b1-4)GlcNAc
# Method in brief: as §1
# [14] = target: Gal(b1-4)GlcNAc(b1-2)Man(a1-3)[Man(a1-6)]Man(b1-4)GlcNAc(b1-4)GlcNAc
# Method in brief: as §1
# [15] = target: Gal(b1-4)GlcNAc(b1-2)Man(a1-6)[Man(a1-3)]Man(b1-4)GlcNAc(b1-4)GlcNAc
# Method in brief: as §1
# [16] = target: Gal(b1-4)GlcNAc(b1-2)[Gal(b1-4)GlcNAc(b1-6)]Man(a1-6)[Gal(b1-4)GlcNAc(b1-2)Man(a1-3)]Man(b1-4)GlcNAc(b1-4)[Fuc(a1-6)]GlcNAc
# Method in brief: as §1
# Gal(b1-6)Gal = target: Gal(b1-6)Gal
# Method in brief: as §1
# Gal3S6S(b1-4)GlcNAc6S = target: Gal3S6S(b1-4)GlcNAc6S
# Method in brief: as §1
# Gal6S(b1-3)GlcNAc = target: Gal6S(b1-3)GlcNAc
# Method in brief: as §1
# Gal6S(b1-4)GlcNAc6S = target: Gal6S(b1-4)GlcNAc6S
# Method in brief: as §1
# GalNAc(b1-3)GalNAc = target: GalNAc(b1-3)GalNAc
# Method in brief: as §1
# GlcA(b1-3)Gal = target: GlcA(b1-3)Gal
# Method in brief: as §1
# [17] = target: GlcNAc(a1-4)Gal(b1-4)GlcNAc
# Method in brief: as §1
# [18] = target: GlcNAc(a1-4)Gal(b1-4)GlcNAc(b1-3)Gal(b1-4)GlcNAc(b1-3)Gal(b1-4)GlcNAc
# Method in brief: as §1
# [19] = target: GlcNAc(b1-4)GlcNAc(b1-4)GlcNAc(b1-4)GlcNAc(b1-4)GlcNAc
# Method in brief: as §1
# [20] = target: Man(a1-2)Man(a1-3)[Man(a1-2)Man(a1-6)]Man(a1-6)[Man(a1-2)Man(a1-2)Man(a1-3)]Man
# Method in brief: as §1
# [21] = target: Man(a1-3)[Man(a1-6)]Man(a1-6)[Man(a1-2)Man(a1-3)]Man(b1-4)GlcNAc(b1-4)GlcNAc
# Method in brief: as §1
# [22] = target: Man(a1-3)[Man(a1-6)]Man(b1-4)GlcNAc(b1-4)GlcNAc
# Method in brief: as §1
# [23] = target: Man(a1-3)[Man(a1-6)]Man(b1-4)GlcNAc(b1-4)[Fuc(a1-6)]GlcNAc
# Method in brief: as §1
# [24] = target: Neu5Ac(a2-3)Gal(b1-3)GlcNAc(b1-3)Gal(b1-3)GlcNAc
# Method in brief: as §1
# [25] = target: Neu5Ac(a2-3)Gal(b1-3)GlcNAc(b1-6)GalNAc
# Method in brief: as §1
# [26] = target: Neu5Ac(a2-3)Gal(b1-4)GlcNAc(b1-2)Man(a1-3)[Neu5Ac(a2-6)Gal(b1-4)GlcNAc(b1-2)Man(a1-6)]Man(b1-4)GlcNAc(b1-4)GlcNAc
# Method in brief: as §1
# [27] = target: Neu5Ac(a2-3)Gal(b1-4)GlcNAc(b1-3)Gal(b1-3)GlcNAc
# Method in brief: as §1
# [28] = target: Neu5Ac(a2-3)Gal(b1-4)GlcNAc(b1-3)Gal(b1-4)GlcNAc(b1-3)Gal(b1-4)GlcNAc
# Method in brief: as §1
# [29] = target: Neu5Ac(a2-6)Gal(b1-4)GlcNAc(b1-2)Man(a1-3)Man(b1-4)GlcNAc(b1-4)GlcNAc
# Method in brief: as §1
# [30] = target: Neu5Ac(a2-6)Gal(b1-4)GlcNAc(b1-2)Man(a1-6)[Gal(b1-4)GlcNAc(b1-2)Man(a1-3)]Man(b1-4)GlcNAc(b1-4)GlcNAc
# Method in brief: as §1
# [31] = target: Neu5Ac(a2-6)Gal(b1-4)GlcNAc(b1-2)Man(a1-6)[Man(a1-3)]Man(b1-4)GlcNAc(b1-4)GlcNAc
# Method in brief: as §1
# [32] = target: Neu5Ac(a2-8)Neu5Ac(a2-8)Neu5Ac(a2-3)Gal(b1-4)Glc
# Method in brief: as §1
binder,measurement,setting,value
B1,glycan array binding signal (z-score),[1],-0.335
same,glycan array binding signal (z-score),[2],-0.321
same,glycan array binding signal (z-score),[3],-0.19
same,glycan array binding signal (z-score),[4],-0.332
same,glycan array binding signal (z-score),[5],-0.329
same,glycan array binding signal (z-score),[6],-0.34
same,glycan array binding signal (z-score),[7],-0.304
same,glycan array binding signal (z-score),[8],-0.324
same,glycan array binding signal (z-score),[9],0.347
same,glycan array binding signal (z-score),[10],-0.341
same,glycan array binding signal (z-score),[11],4.04
same,glycan array binding signal (z-score),[12],4.3
same,glycan array binding signal (z-score),[13],1.41
same,glycan array binding signal (z-score),[14],4.49
same,glycan array binding signal (z-score),[15],4.24
same,glycan array binding signal (z-score),[16],1.6
same,glycan array binding signal (z-score),Gal(b1-6)Gal,-0.326
same,glycan array binding signal (z-score),Gal3S6S(b1-4)GlcNAc6S,-0.316
same,glycan array binding signal (z-score),Gal6S(b1-3)GlcNAc,-0.338
same,glycan array binding signal (z-score),Gal6S(b1-4)GlcNAc6S,-0.337
same,glycan array binding signal (z-score),GalNAc(b1-3)GalNAc,-0.327
same,glycan array binding signal (z-score),GlcA(b1-3)Gal,-0.333
same,glycan array binding signal (z-score),[17],-0.296
same,glycan array binding signal (z-score),[18],-0.327
same,glycan array binding signal (z-score),[19],-0.335
same,glycan array binding signal (z-score),[20],-0.327
same,glycan array binding signal (z-score),[21],4.19
same,glycan array binding signal (z-score),[22],5.03
same,glycan array binding signal (z-score),[23],4.02
same,glycan array binding signal (z-score),[24],-0.332
same,glycan array binding signal (z-score),[25],-0.299
same,glycan array binding signal (z-score),[26],2.56
same,glycan array binding signal (z-score),[27],-0.325
same,glycan array binding signal (z-score),[28],-0.342
same,glycan array binding signal (z-score),[29],3.66
same,glycan array binding signal (z-score),[30],3.24
same,glycan array binding signal (z-score),[31],4.66
same,glycan array binding signal (z-score),[32],-0.334
